# The supplement of paper PMC6522484
# Several values for one entry are separate records, joined by “and”; a condition that tells them apart may be missing. Equal entries are not always repeated. ± gives the standard deviation of the averaged measurements.
# Tested on: DLD1
# Test: cell viability (CellTiter-Glo) relative to plate median (fraction of plate median); higher = more viable cells
# Conditions: 5 µM; treatment time 24 h; reporter: 7TFP
# Outline: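 Two independent replicates were averaged for each reported value. Library compounds were applied at a final 5 µM for 24 h to colorectal cancer cell lines stably expressing lentiviral TCF/Wnt firefly luciferase reporters. Firefly luciferase or CellTiterGlo luminescence from each well was normalised to the plate median.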
row,Compound,cell viability
1,S=P(N1CC1)(N1CC1)N1CC1,0.975 ± 0.036
2,C#C[C@]1(O)CC[C@H]2[C@@H]3CCC4=C(CCC(=O)C4)[C@H]3CC[C@@]21C,0.905 ± 0.022
3,N=C(N)NCCCCN,1 ± 0.054
4,CS(=O)(=O)c1ccc(C2=C(c3ccccc3)C(=O)OC2)cc1,1 ± 0.037
5,CCC(=O)O[C@@H]1[C@@H](OC2C(C)/C=C/C(=O)OC(C)C(CO[C@@H]3O[C@H](C)[C@@H](OC(=O)CC)[C@@H](OC)[C@H]3OC)C3OC3/C=C/C(=O)C(C)(O)CC2C)O[C@@H](C)C[C@H]1OC (stereo not given in full) [Chalcomycin B],1.04 ± 0.014
6,CC(=O)O[C@@H]1C[C@@]2(C)C(CC[C@@H]2C(C)=O)C2CCC3=CC(=O)CC[C@]3(C)C21 (stereo not given in full),0.943 ± 0.019
7,O=C(O)CN1C(=O)c2cccc3cccc(c23)C1=O,0.996 ± 0.034
8,C=C1c2c(Cl)ccc(O)c2C(=O)C2=C(O)[C@]3(O)C(=O)C(C(N)=O)=C(O)[C@@H](N(C)C)[C@@H]3[C@@H](O)[C@H]12.O=C(O)c1cc(S(=O)(=O)O)ccc1O,1.05 ± 0.021
9,N[C@@H](C(=O)N[C@@H]1C(=O)N2C(C(=O)O)=C(Cl)CS[C@H]12)c1ccccc1,0.963 ± 0.029
10,COc1ccc(OC)c(C(O)CNC(=O)CN)c1 (stereo not given),0.944 ± 0.067
11,COc1ccc(-c2cc(=O)c3c(O)c(OC)c(O[C@@H]4O[C@H](CO[C@@H]5O[C@@H](C)[C@H](O)[C@@H](O)[C@H]5O)[C@@H](O)[C@H](O)[C@H]4O)cc3o2)cc1,0.933 ± 0.087
12,O=c1[nH]cc(F)c(=O)[nH]1,1.03 ± 0.083
13,O=C(CCCCCCCCCCCCC1CCCC1)Nc1ccc(S(=O)(=O)c2ccc(NC(=O)CCCCCCCCCCCCC3CCCC3)cc2)cc1,1.02 ± 0.062
14,CC(=O)OCC1=C(C(=O)O)N2C(=O)[C@@H](NC(=O)Cc3cccs3)[C@H]2SC1,1.05 ± 0.021
15,C[C@H](CCC(=O)O)[C@H]1CC[C@H]2[C@@H]3C(=O)C[C@@H]4CC(=O)CC[C@]4(C)[C@H]3CC(=O)[C@]12C,0.956 and 0.954
16,C[C@@H]1O[C@@H]1P(=O)(O)O,1.04
17,NC[C@@H]1O[C@H](O[C@H]2[C@@H](O)[C@H](O[C@@H]3[C@@H](O)[C@H](N)C[C@H](N)[C@H]3O[C@H]3O[C@H](CO)[C@@H](O)[C@H](O)[C@H]3N)O[C@@H]2CO)[C@H](N)[C@@H](O)[C@@H]1O,1.1 ± 0.035
18,NCC[C@H](O)C(=O)N[C@@H]1C[C@H](N)[C@@H](O[C@H]2O[C@H](CN)[C@@H](O)[C@H](O)[C@H]2O)[C@H](O)[C@H]1O[C@H]1O[C@H](CO)[C@@H](O)[C@H](N)[C@H]1O,1.01 ± 0.014

row,Compound,cell viability
1,CC1COc2c(N3CCN(C)CC3)c(F)cc3c(=O)c(C(=O)O)cn1c23 (stereo not given),0.995 ± 0.05
2,COc1cccc2c1C(=O)c1c(O)c3c(c(O)c1C2=O)C[C@@](O)(C(=O)CO)C[C@@H]3O[C@H]1C[C@H](N)[C@H](O)[C@H](C)O1,1.04 ± 0.059
3,C[C@H]1[C@H]2CC[C@H]3[C@@H]4CC=C5C[C@@H](N(C)C)CC[C@]5(C)[C@H]4CC[C@]23CN1C,0.896 ± 0.0042
4,COc1ccc2[nH]c([S+]([O-])Cc3ncc(C)c(OC)c3C)nc2c1 (stereo not given),0.971 ± 0.084
5,CCc1nc(N)nc(N)c1-c1ccc(Cl)cc1,0.972 ± 0.082
6,NC(Cn1ccc(=O)c(O)c1)C(=O)O (stereo not given),0.987 ± 0.076
7,Nc1nc(F)nc2c1ncn2[C@@H]1O[C@H](COP(=O)(O)O)[C@@H](O)[C@@H]1O,0.987 ± 0.061
8,"CC(C)CC1NC(=O)C(NC(=O)c2ncccc2O)C(C)OC(=O)C(c2ccccc2)N(C)C(=O)C(C)NC(=O)C(C(C)C(C)C)N(C)C(=O)CN(C)C(=O)C2CCCN2C1=O (single isomer, unassigned; isomere) [Neoviridogrisein II (Isomere)]",0.904 ± 0.024
9,COC(=O)N/N=C/c1c[n+]([O-])c2ccccc2[n+]1[O-],0.917 ± 0.13
10,NNCCc1ccccc1,0.995 ± 0.11
11,Clc1ccc(C(c2ccccc2Cl)C(Cl)Cl)cc1 (stereo not given),0.937 ± 0.013
12,CCCCCC(=O)Cc1cc(O)cc(O)c1C(=O)Oc1cc(CC(=O)CCCCC)c(C(=O)O)c(OC)c1,0.992 ± 0.04
13,CC1CC2C3CCC4=CC(=O)C=CC4(C)C3(F)C(O)CC2(C)C1C(=O)CO (stereo not given),0.954 ± 0.033
14,CCOc1ccc2nc(S(N)(=O)=O)sc2c1,0.972 ± 0.054
15,CC(=O)NS(=O)(=O)c1ccc(N)cc1,1.07 ± 0.05
16,CC(=O)OC1CCC2(O)CC1(C)CCC1C2CC1(C)C (stereo not given),1.03 ± 0.014
17,Cc1oc(=O)c2c(O)cccc2c1CO [8-Hydroxy-4-hydroxymethyl-3-methyl-isocumarin],0.926 ± 0.032
